Tests used:
[1] = tested on: Vero E6 infected with SARS-CoV-2; test: morphology score (similarity to uninfected cells); higher = more like uninfected cells; settings: 24 h
[2] = tested on: Vero E6 infected with SARS-CoV-2; test: SARS-CoV-2 infection rate relative to infected DMSO; higher = more infection, active = 60 or less; settings: 24 h

Row | SMILES | morphology score [1] | SARS-CoV-2 infection rate [2]
1 | CC(O)CN1CCN(CC(=O)[O-])CCN(CC(=O)[O-])CCN(CC(=O)[O-])CC1.[Gd+3] (stereo not drawn) [gadoteridol] (10 µM) | -0.0781 | 108% (inactive)
2 | Cc1ncc(CO)c(C=O)c1O [pyridoxal] (10 µM) | -0.165 | 109% (inactive)
3 | COC(=O)C[C@](O)(CCCC(C)(C)O)C(=O)O[C@@H]1C(OC)=C[C@]23CCCN2CCc2cc4c(cc2[C@H]13)OCO4 [homoharringtonine] (10 µM) | 0.837 | 23% (active)
4 | C=CC(=O)Nc1cc(Nc2nccc(-c3c[nH]c4ccccc34)n2)c(OC)cc1N(C)CCN(C)C (0.833333 µM) | -0.245 | 112% (inactive)
5 | CN(C)CCOC(c1ccc(Cl)cc1)c1ccccn1 (stereo not drawn) [carbinoxamine] (10 µM) | 0.075 | 96% (inactive)
6 | COc1ccccc1N1CCN(CCCCNC(=O)c2ccc(-c3ccc(C(C)=O)cc3)cc2)CC1 (10 µM) | -0.218 | 113% (inactive)
7 | CC1(C)CC[C@]2(C(=O)O)CC[C@]3(C)C(=CC[C@@H]4[C@@]5(C)CC[C@H](O)C(C)(C)[C@@H]5CC[C@]43C)[C@@H]2C1 [oleanolic-acid] (10 µM) | 0.0528 | 110% (inactive)
8 | CC(C)(C)c1cc(NC(=O)Nc2ccc(-c3cn4c(n3)sc3cc(OCCN5CCOCC5)ccc34)cc2)no1 [quizartinib] (10 µM) | 0.177 | 97.5% (inactive)
9 | COc1cc2c(Nc3ccc(Cl)c(Cl)c3F)ncnc2cc1OC[C@@H]1C[C@@H]2CN(C)C[C@@H]2C1 (10 µM) | -0.291 | 120% (inactive)
